Here are results for 8 compounds from PubChem BioAssay (NCI).

Some test systems named below: NCI-H23 lung; NCI-H226 lung; NCI-H322M lung; HOP-62 NSCLC; NCI-H460 lung; HOP-92 NSCLC; NCI-H522 lung; A549/ATCC NSCLC; 786-0 renal; COLO 205 colon; DU-145 prostate; K-562 leukemia; MALME-3M melanoma; MDA-MB-231 breast; SF-268 CNS; SF-295 CNS; SF-539 CNS; M14 melanoma; RXF 393 renal.
Common to all, as to experiment: NCI-60 one-dose screen, 48 h (100 = growth as untreated, 0 = no growth, -100 = all killed)
Settings in all cases: 10 µM unless noted

About 83,000 compounds went through this panel and 20% of them were active in at least one assay; those are over-represented in the sample as a whole.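 Cells were grown in 96-well plates and exposed to the test compound at a single concentration for 48 hours; results are reported as percent growth, with values below 10 considered active.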 Unmarked numbers belong to inactive results. Activity calls are given as the source filed them.

Take `CCCc1cc2cc(-n3nc(C)c4c3CC(C)(C)CC4=O)cc(NC3CCC(O)CC3)c2c(=O)[nH]1` (configuration not stated): the growth in the assay on NCI-H23 lung was 29.8%; in the assay on NCI-H226 lung it was 33.8%; in the assay on NCI-H322M lung, 58.2%; in the assay with HOP-62 NSCLC, 28.5%; in the assay with NCI-H460 lung, 17.6%; in the assay with HOP-92 NSCLC, -25.7% (active). The growth in the assay with NCI-H522 lung was 40.8%; in the assay on A549/ATCC NSCLC, 21%; in the assay on 786-0 renal it was 26.1%; in the assay with COLO 205 colon, -10.1% (active); in the assay with DU-145 prostate, 38.8%; in the assay with K-562 leukemia it was 10%. Besides, the growth in the assay with MALME-3M melanoma was 29.9%; in the assay with MDA-MB-231 breast it was -0.14% (active); in the assay on SF-268 CNS it was 50.2%; with SF-295 CNS, -35.6% (active); in the assay on SF-539 CNS, 37.8%; in the assay with M14 melanoma it was 23.6%.
`O=c1[nH]c(N2CCOCC2)nc2scc(-c3ccccc3)c12`: the growth with NCI-H23 lung is 87.2%; in the assay with NCI-H226 lung it was 97.2%; in the assay with NCI-H322M lung it was 95%; in the assay on HOP-62 NSCLC, 91.3%; with NCI-H460 lung, 110%; with HOP-92 NSCLC, 79.7%. Moreover, the growth is 77% in the assay with NCI-H522 lung; 86.8% with A549/ATCC NSCLC; 95.2% in the assay on 786-0 renal; 101% in the assay with COLO 205 colon; 107% in the assay on DU-145 prostate; 101% in the assay with K-562 leukemia. In addition, the growth in the assay with MALME-3M melanoma is 88.8%; in the assay with MDA-MB-231 breast, 108%; with RXF 393 renal, 97.5%; in the assay with SF-268 CNS, 89.4%; with SF-295 CNS it was 96.5%; with SF-539 CNS, 94.3%. In addition, the growth with M14 melanoma is 98.9%.
Consider `Nc1ncnc2c1ccn2-c1cccc(NC(=O)c2ccc(N3CCOCC3)c(C(F)(F)F)c2)c1`, for which the growth is 49.8% in the assay on NCI-H23 lung; 60% in the assay with NCI-H226 lung; 80.6% in the assay on NCI-H322M lung; 71.3% in the assay with HOP-62 NSCLC; 28.8% in the assay with NCI-H460 lung; 20.5% in the assay on HOP-92 NSCLC. Also, the growth in the assay on NCI-H522 lung is 18.7%; with A549/ATCC NSCLC it was 28.1%; in the assay on 786-0 renal it was 86.4%; in the assay on COLO 205 colon it was 49%; in the assay on DU-145 prostate, 57.8%; with K-562 leukemia it was 21%. In addition, the growth in the assay with MALME-3M melanoma is 65.3%; with MDA-MB-231 breast, 46.6%; in the assay on RXF 393 renal, 19.4%; in the assay on SF-268 CNS, 55%; in the assay on SF-295 CNS, 28.6%; in the assay with SF-539 CNS, 46.9%. Further, the growth with M14 melanoma was 44.5%.
As to `COc1c(C(NC(=O)c2ccccc2)c2sccc2C)cc(Cl)c2cccnc12` (configuration not stated), the growth in the assay with NCI-H23 lung is 100%; with NCI-H226 lung it was 89.1%; in the assay with NCI-H322M lung it was 99.8%; in the assay with HOP-62 NSCLC, 88.2%; in the assay with NCI-H460 lung, 106%; in the assay with HOP-92 NSCLC it was 104%. Moreover, the growth with NCI-H522 lung was 72.4%; with A549/ATCC NSCLC, 75.7%; with 786-0 renal, 98.9%; with COLO 205 colon, 121%; in the assay on DU-145 prostate it was 108%; in the assay with K-562 leukemia it was 105%. The growth in the assay on MALME-3M melanoma was 108%; in the assay on MDA-MB-231 breast, 88.4%; in the assay with SF-268 CNS, 100%; in the assay with SF-295 CNS it was 103%; in the assay with SF-539 CNS, 106%; in the assay on M14 melanoma, 103%.
For the compound `COc1cc(-c2nc(C(=O)Nc3ccc(C)cc3)nn2-c2ccc(F)c(F)c2)cc(OC)c1OC`, the growth was 97.1% in the assay with NCI-H23 lung; 102% in the assay on NCI-H226 lung; 96% with NCI-H322M lung; 86% in the assay with HOP-62 NSCLC; 106% in the assay with NCI-H460 lung; 114% with HOP-92 NSCLC. Also, the growth in the assay with NCI-H522 lung was 48%; in the assay with A549/ATCC NSCLC, 96.2%; in the assay with 786-0 renal, 98.6%; in the assay with COLO 205 colon, 95.8%; with DU-145 prostate, 100%; in the assay on K-562 leukemia, 101%. Moreover, the growth in the assay with MALME-3M melanoma is 89%; in the assay on MDA-MB-231 breast, 96.1%; with RXF 393 renal, 116%; in the assay with SF-268 CNS, 89.2%; in the assay on SF-295 CNS it was 94%; with SF-539 CNS, 107%. In addition, the growth in the assay with M14 melanoma is 94.6%.
Consider `COc1ccc2c(c1OC)C(=O)O[C@@H]2[C@H]1c2c(c(C#CC#Cc3ccc(F)c(F)c3)c3c(c2OC)OCO3)CCN1C`, for which the growth is 90.3% in the assay on NCI-H23 lung; 95.1% with NCI-H226 lung; 88.8% with NCI-H322M lung; 68% in the assay with HOP-62 NSCLC; 103% in the assay on NCI-H460 lung; 82.3% in the assay on HOP-92 NSCLC. Besides, the growth in the assay with NCI-H522 lung was 86.5%; with A549/ATCC NSCLC, 67.8%; with 786-0 renal, 93%; in the assay with COLO 205 colon it was 84.7%; in the assay on DU-145 prostate it was 103%; in the assay on K-562 leukemia it was 87.1%. Moreover, the growth is 91% with MALME-3M melanoma; 90.9% in the assay on MDA-MB-231 breast; 95.9% in the assay with SF-268 CNS; 95.6% in the assay with SF-295 CNS; 94.9% in the assay with SF-539 CNS; 90.6% with M14 melanoma.
Take `CCCCCCCC(=O)SCC/C=C/[C@@H]1CC(=O)NCc2nc(co2)C2=N[C@@](C)(CS2)C(=O)N[C@@H](C(C)C)C(=O)O1`: the growth with NCI-H23 lung was -2.47% (active); with NCI-H226 lung, -10.4% (active); in the assay with NCI-H322M lung it was -18.5% (active); with HOP-62 NSCLC, -6.6% (active); in the assay on NCI-H460 lung it was 3.41% (active); in the assay on HOP-92 NSCLC, -15.5% (active). In addition, the growth in the assay on NCI-H522 lung was -10.2% (active); in the assay on A549/ATCC NSCLC, -2.81% (active); in the assay with 786-0 renal it was 10.2%; in the assay on COLO 205 colon it was -41.3% (active); in the assay with DU-145 prostate, 7.24% (active); with K-562 leukemia it was 6.6% (active). The growth with MALME-3M melanoma is 5.59% (active); with MDA-MB-231 breast it was -1.69% (active); with SF-268 CNS it was 1.9% (active); in the assay with SF-295 CNS, -62.5% (active); in the assay on SF-539 CNS, 9.22% (active); with M14 melanoma, -3.25% (active).
Regarding `CSc1nc2ncnc(SC)c2[nH]1`, the growth is 96.1% in the assay with NCI-H23 lung; 98.2% in the assay with NCI-H226 lung; 101% in the assay on NCI-H322M lung; 77.8% with HOP-62 NSCLC; 109% with NCI-H460 lung; 98.7% in the assay on HOP-92 NSCLC. In addition, the growth is 76% in the assay on NCI-H522 lung; 62.3% with A549/ATCC NSCLC; 98.9% with 786-0 renal; 103% with COLO 205 colon; 110% in the assay on DU-145 prostate; 100% in the assay with K-562 leukemia. Moreover, the growth in the assay with MALME-3M melanoma was 110%; in the assay with MDA-MB-231 breast, 107%; in the assay with SF-268 CNS it was 102%; with SF-295 CNS it was 102%; in the assay on SF-539 CNS, 103%; in the assay on M14 melanoma it was 97.9%.
